Most compounds without a hit are left out; they make up all but 4% or so of the library.
697 NFkB inh: inhibitors of the PMA/ionomycin-induced NF-kB reporter in 697 B cells; 697 B-cell NF-kB luciferase reporter, 16 h; inhibition, % at 4 µM; 0.33% of 330,000 active; AID 435022; in the data active = inhibition above about 35%
Gli-Sufu antag: blocks Gli-Sufu signaling in a luciferase reporter | Sufu-KO-LIGHT fibroblasts, Gli luciferase reporter luminescence | inhibition, % at 5 µM | 0.74% of 340,000 active | AID 588413;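 active = inhibition above about 55%, limit read from the data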;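 note: 0% = DMSO-treated cells and 100% = wells with medium but no cells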
Beta cell apopt: blocks beta cell apoptosis; INS-1E cytokine-induced death, ATP luminescence, 48 h; percent of positive-control rescue, neutral wells zero; 0.8% of 300,000 active; protection from apoptosis, % (concentration not given with the values);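 active = Every replicate reaches about 75%, or at least half do and their mean reaches it too, limit read from the data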;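 note: 0% = cytokine-treated negative control wells and 100% = positive control rescue; higher means more ATP so stronger rescue from cytokine killing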
Mdm2-MdmX inh: disrupts the human Mdm2-MdmX interaction. SaOS-2 split-luciferase Mdm2/MdmX complementation, luminescence. inhibition, % at 8 µM. 3% of 330,000 active. AID 485346;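 active = inhibition of at least 50% at 8 µM in the primary screen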
Target sequence (O15151 whole entry, looked up): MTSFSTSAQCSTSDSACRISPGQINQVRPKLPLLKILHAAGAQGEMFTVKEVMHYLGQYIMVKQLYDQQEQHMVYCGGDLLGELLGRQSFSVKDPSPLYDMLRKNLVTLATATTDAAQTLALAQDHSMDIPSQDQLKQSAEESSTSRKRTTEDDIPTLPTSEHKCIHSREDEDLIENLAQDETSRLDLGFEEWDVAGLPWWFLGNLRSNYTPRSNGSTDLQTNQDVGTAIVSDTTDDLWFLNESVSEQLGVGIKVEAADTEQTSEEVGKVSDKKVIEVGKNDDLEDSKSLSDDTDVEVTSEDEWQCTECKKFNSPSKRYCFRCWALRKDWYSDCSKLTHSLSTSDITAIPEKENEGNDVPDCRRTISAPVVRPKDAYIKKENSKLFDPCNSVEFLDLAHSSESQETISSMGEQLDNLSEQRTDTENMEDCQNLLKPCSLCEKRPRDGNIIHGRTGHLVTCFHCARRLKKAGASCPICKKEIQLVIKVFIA
Target sequence (Q00987 whole entry, looked up): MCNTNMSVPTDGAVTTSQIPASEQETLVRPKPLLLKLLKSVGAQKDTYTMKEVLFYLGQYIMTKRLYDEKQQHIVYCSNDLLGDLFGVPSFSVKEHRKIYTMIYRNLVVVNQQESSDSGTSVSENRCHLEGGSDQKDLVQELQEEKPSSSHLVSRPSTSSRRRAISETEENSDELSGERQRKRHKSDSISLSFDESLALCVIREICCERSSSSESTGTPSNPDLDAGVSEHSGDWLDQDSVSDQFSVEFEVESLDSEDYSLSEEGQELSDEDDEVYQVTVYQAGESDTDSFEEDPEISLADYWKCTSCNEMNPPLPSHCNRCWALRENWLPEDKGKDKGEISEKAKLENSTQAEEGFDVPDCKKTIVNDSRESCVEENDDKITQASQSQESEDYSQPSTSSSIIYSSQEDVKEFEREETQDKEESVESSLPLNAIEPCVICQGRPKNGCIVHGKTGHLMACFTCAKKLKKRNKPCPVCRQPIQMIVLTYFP
Jurkat NFkB inh: inhibitors of the PMA/ionomycin-induced NF-kB reporter in Jurkat cells; PMA/ionomycin-induced NF-kB luciferase reporter, luminescence; inhibition, % at 4 µM; 0.53% of 330,000 active; AID 435003; in the data active = inhibition above about 50%
Jurkat NFkB conf: lowers PMA/ionomycin-induced NF-kB signal in Jurkat cells; shares compounds with Jurkat NFkB inh; Jurkat NF-kB luciferase, 16 h; inhibition, % at 4 µM; 27% of 2,700 active; AID 435020;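 active = inhibition reaching about 45% at 4 µM in either replicate, limit read from the data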;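 note: plate controls were PMA/ionomycin stimulated DMSO wells for no effect and unstimulated DMSO wells for full effect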
Numbers without * were called inactive; ? = inconclusive; / = not tested or not shown.

SMILES	697 NFkB inh	Gli-Sufu antag	Beta cell apopt	Mdm2-MdmX inh	Jurkat NFkB inh	others
Cc1c(C(=O)C(=O)N2c3ccc(F)cc3CCC2C)c2ccccc2n1C (configuration not stated)	-64	27	-5	46	65*	Jurkat NFkB conf=32
Clc1ccc(-c2cn3nc4c(nc3n2)CCCC4)cc1	-141	-28	-7	-54	-115
Oc1ccc(C[C@@H]2CNCCN2CCc2cc(C(F)(F)F)cc(C(F)(F)F)c2)cc1	-8	9	-1	47	16
COc1ccc(S(=O)(=O)Cc2ccc(C(=O)NCc3ccccc3)o2)cc1	-14	-3	-1	-4	7
CCOc1ccc2c(c1)OC(c1ccc(C)cc1)(C(F)(F)F)NC2=O (configuration not stated)	10	28	17	28	60*	Jurkat NFkB conf=41
O=C(Nc1ccccc1)c1ccc(-c2ccccc2)s1	9	-25	-3	-29	-194	Jurkat NFkB conf=-66
CCN(CC)CCCNc1nc2cc(OC)c(OC)cc2c2nc(-c3ccccc3)nn12	18	13	52	41	-67
CC(C)(C)OC(=O)C[C@H]1C/C=C\C[C@@H](CC(=O)N(CCO)Cc2ccccc2)C(=O)N[C@H](Cc2ccccc2)COC1=O	17	14	-6	7	12
CN(C)Cc1c(C(=O)N/N=C/c2cccc(OCc3c(F)cccc3Cl)c2)nnn1-c1nonc1N	-5	67*	-1	32	36
CCOC(=O)c1cnc2c(ccc3ccccc32)c1N	-120	-85	34	10	-166	Jurkat NFkB conf=-117
CC(C)Cc1nnc(NC(=O)CC(=O)Nc2ccccc2C(=O)O)s1	18	-2	-3	46	8
O=C(c1ccc2ncsc2c1)N1CCN(c2cccc(C(F)(F)F)c2)CC1	-176	-12	/	31	55*	Jurkat NFkB conf=2
COc1ccc(CCn2c(Br)nc3c2c(=O)[nH]c(=O)n3C)cc1	-16	6	14	22	57*	Jurkat NFkB conf=25
Cc1ccccc1NC(=O)c1ccc(NC(=O)C2CC(=O)OC23CCCCC3)cc1 (configuration not stated)	/	0	/	/	/
O=C(CSc1ccccc1)NN1C(=O)c2ccccc2C1=O	-3	-5	-13	20	-11
CCCCOc1ccccc1C1CC(=O)NC2=C1C(=O)CCC2 (configuration not stated)	-23	39	8	44	62*	Jurkat NFkB conf=50*
COC(=O)[C@]1(Cc2ccccc2)N[C@H](c2ccc(-c3cccc(Cl)c3)c(OC)c2)[C@@H]2C(=O)N(C)C(=O)[C@@H]21	/	28	/	/	/
CC1=C/C(=N\OS(=O)(=O)c2ccccc2)C(C(C)C)=CC1=O	/	7	?	/	/
CC(C)(C)c1ccc(C(=O)Nc2ccc(Cl)cc2)cc1	-188	-72	5	-60	-161	Jurkat NFkB conf=-116
CC(=O)O[C@H]1C(=O)[C@@]2(C)[C@H]([C@H](OC(=O)c3ccccc3)[C@]3(O)C[C@H](OC(=O)[C@H](O)C(NC(=O)c4ccccc4)c4ccccc4)C(C)=C1C3(C)C)[C@]1(OC(C)=O)CO[C@@H]1C[C@@H]2O (some centres not stated)	-27	29	9	48	59*	Jurkat NFkB conf=60*
O=C(CN(C(=O)c1ccccc1)C(=O)c1ccccc1)OCc1ccccc1	/	1	/	/	/
NNC(=O)Cn1c(-c2nonc2N)nc2ccccc21	7	-6	-9	-9	-10
COc1ccc(CNC(=O)Cn2nnc3ccccc3c2=O)cc1	4	-10	0	-43	-2
COc1ccc(COC(=O)CNC(=O)C2CCCCC2)cc1F	3	-2	-3	-12	9
COCC(=O)N1CCC(Oc2ccc(C(=O)NC3CCOC(C)(C)C3)cc2)CC1 (configuration not stated)	-15	-12	-5	-35	3
SMILES	697 NFkB inh	Gli-Sufu antag	Beta cell apopt	Mdm2-MdmX inh	Jurkat NFkB inh	others
Clc1cccc(CN2CCc3c([nH]c4ccccc34)C2)c1	-23	-5	10	34	-13
NC(=O)c1sc2nc(-c3cccnc3)ccc2c1N	2	-5	-1	-4	-5
COC(=O)c1cc2c(s1)-c1ccc(OC)cc1CC2	-45	-37	4	-78	-98
O=C(NNC1=C(C(=O)C(F)(F)F)CCC1)c1ccccc1Cl	10	8	9	7	3
CCCCCCCCCC[n+]1cccc2c3ccccc3ccc21	/	89*	/	/	/
CC(=NCCc1c(C)[nH]c2ccc(OC(F)(F)F)cc12)C1=C(O)CC(c2ccccc2)CC1=O (configuration not stated)	-64	-3	10	26	57*	Jurkat NFkB conf=7
C=CCNC(N)=S	1	9	-8	26	-9
CCSc1nccc(-c2nn(-c3ccc(C)cc3)ccc2=O)n1	-48	-3	4	38	51*	Jurkat NFkB conf=27
CCCCn1nc(C(=O)Nc2ccc3c(c2)OCO3)c2ccccc2c1=O	-5	14	2	47	0
Cc1ccc(OCCCNCCO)c(Br)c1	-8	-1	-7	26	81*	Jurkat NFkB conf=35
CCOc1ccc(S(=O)(=O)N2c3ccccc3CC2C)cc1 (configuration not stated)	10	8	15	40	71*	Jurkat NFkB conf=51*
COc1ccc(-c2nc3cc(C)ccn3c2NC(=O)c2ccccc2OC)cc1	-19	7	10	-12	2
CC(=O)c1c(C)oc2c1C(=O)c1ccccc1C2=O	/	-7	96*	/	/
COc1cccc2sc(Nc3nc(-c4ccccn4)cs3)nc12	-132	/	111*	43	98*	Jurkat NFkB conf=32
COc1ccc(C(=O)Nc2ccccc2C(=O)N/N=C/c2ccccn2)cc1OC	-67	45	95*	32	56*	Jurkat NFkB conf=-21
COc1ccc(-n2nnnc2-c2ccccc2)cc1	-77	-13	/	44	53*	Jurkat NFkB conf=58*
NC(=O)c1ccc(N2CCN(S(=O)(=O)c3ccccc3)CC2)c([N+](=O)[O-])c1	7	56*	/	-2	49
CCOc1ccccc1CN1CCN(Cc2cc(=O)c3ccccc3[nH]2)CC1CCO (configuration not stated)	-13	13	1	48	51*	Jurkat NFkB conf=17
COC(=O)C(C(=O)Nc1nc2ccccc2s1)C1CCCC1 (configuration not stated)	-8	-10	-3	-3	5
CCOC(=O)c1sc2nc(-c3cccnc3)ccc2c1N	-147	-121	2	-320	-182	Jurkat NFkB conf=-69
O=C(O)CCCNc1ccc(S(=O)(=O)N2CCCCC2)cc1	-6	-3	-3	10	-4
Cc1cccc(C)c1NC(=O)CNC(=O)c1ccc(N2CCCC2)c([N+](=O)[O-])c1	/	-19	-2	/	/
O=C(N/N=C\c1cccc(Cl)c1)c1n[nH]c2c1CCCC2	-192	-80	4	-104	-152	Jurkat NFkB conf=-63
COc1cc(/C=N/NS(=O)(=O)c2ccc(C)cc2)ccc1OCc1cccc(C(=O)O)c1	23	-122	-4	49	62*	Jurkat NFkB conf=13
CCOC(=O)c1ccc(NC(=O)CSc2nnc(CNC(=O)c3c(F)cccc3Cl)o2)cc1	9	33	-2	18	9
O=C(COC(=O)c1ccc(CO)cc1)Nc1ccc(OC(F)F)cc1	4	-5	-2	2	2
O=C(NCc1ccccn1)c1ccc(Cl)c(S(=O)(=O)N2CCCCCC2)c1	-6	6	-10	23	-2

High-throughput results: PubChem BioAssay, several laboratories
